Measurements reported in PubChem BioAssay AID777 (Sanford-Burnham Center for Chemical Genomics, 2007).
Out of some 96,000 compounds screened, about 19,000 (20%) were called active.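 The calls were made as follows: active = blocking of liver enzyme CYP2C9 beyond about 50% at 5 µM (limit read from the data); inactive = the rest.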 Not all results are given here.

biological target: Cytochrome P450 2C9 (Homo sapiens) (UniProt P11712); assay: blockers of cytochrome P450 2C9 activity – biochemical, luminescence, ADME assay, primary screen (AID 777); settings: CYP2C9 Supersomes, luciferin-H conversion, at 5 µM, active compounds read high
Sequence (P11712 whole entry, looked up): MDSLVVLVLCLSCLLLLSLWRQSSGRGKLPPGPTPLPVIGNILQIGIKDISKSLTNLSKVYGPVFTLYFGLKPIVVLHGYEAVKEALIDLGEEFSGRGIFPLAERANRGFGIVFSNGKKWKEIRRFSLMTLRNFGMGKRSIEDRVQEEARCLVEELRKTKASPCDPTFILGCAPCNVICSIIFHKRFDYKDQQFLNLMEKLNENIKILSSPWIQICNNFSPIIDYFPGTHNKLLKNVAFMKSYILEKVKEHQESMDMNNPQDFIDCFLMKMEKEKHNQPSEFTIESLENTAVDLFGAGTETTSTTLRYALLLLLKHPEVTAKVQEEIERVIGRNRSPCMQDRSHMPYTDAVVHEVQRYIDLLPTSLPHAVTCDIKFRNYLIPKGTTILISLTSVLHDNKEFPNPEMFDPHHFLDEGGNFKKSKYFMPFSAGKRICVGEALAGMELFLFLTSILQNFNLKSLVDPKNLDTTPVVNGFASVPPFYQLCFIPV

Row | SMILES | inhibition
1 | O=[N+]([O-])c1ccc(C=Nc2ccc(Cl)cc2Cl)s1 | 7.9% (inactive)
2 | CC(=O)NNc1cc(=O)c2c(=O)n(C)c(=O)n(C)c2[nH]1 | 6.5% (inactive)
3 | COCn1c(COc2ccccc2)nc2ccccc21 | 43.7% (inactive)
4 | C=CCn1c(N)c(C(=O)OCC(C)C)c2nc3ccccc3nc21 | 28.3% (inactive)
5 | N#CC1=C(N)OC2=C(C(=O)CCC2)C1C1CC=CCC1 (configuration not stated) | 37.1% (inactive)
6 | NC(=O)C1(N2CCCCC2)CCN(C(=O)c2ccc(C#Cc3ccccc3)o2)CC1 | 71.6% (active)
7 | O=C1CC2(CCCCC2)Oc2ccc(OCC(=O)N3CCOCC3)cc21 | 2.2% (inactive)
8 | COc1ccc(N(CC(=O)N/N=C/c2cccs2)S(=O)(=O)c2ccc(OC)c(OC)c2)cc1 | 44.2% (inactive)
9 | Cn1c(C(=O)NCCCN2CCN(c3cccc(Cl)c3)CC2)cc2c(=O)n(C)c3ccccc3c21 | 22.8% (inactive)
10 | CC(C)C(c1nnnn1C1CCCC1)N1CCN(c2ccccc2F)CC1 (configuration not stated) | 8.2% (inactive)
11 | CN1/C(=c2/s/c(=C3/C(=O)N(c4ccccc4)NC3=Nc3ccccc3)n(C)c2=O)C(C)(C)c2ccccc21 | 19% (inactive)
12 | Cc1noc(C)c1CSc1nc2cc(S(=O)(=O)N3CCOCC3)ccc2o1 | 54% (active)
13 | Cc1ccc(-c2noc(CSc3nnc(-c4ccncc4)n3-c3ccc(F)cc3)n2)cc1 | 70.7% (active)
14 | NC(=O)COc1ccc(/C=N/NC(=O)C2CCCN2S(=O)(=O)c2ccc(Cl)cc2)cc1 (configuration not stated) | 67.3% (active)
15 | CC(=O)N1CCN(C(=O)Nc2cccc(C(F)(F)F)c2)CC1 | 4.5% (inactive)
16 | COCCCNC(=O)C1CC(=O)N(c2ccc(C)cc2)C1 (configuration not stated) | -1.7% (inactive)
17 | CC(C)CC(=O)Nc1cc(C(F)(F)F)ccc1N1CCOCC1 | 9.9% (inactive)
18 | CS(=O)(=O)N1CCN(c2cccc(Cl)n2)CC1 | 19.9% (inactive)
19 | Cc1ccc(-c2nc3ccccc3[nH]2)cc1N | 40.6% (inactive)
20 | CCOC1CS(=O)(=O)CC1OCC (configuration not stated) | -5.4% (inactive)
21 | CCC(CC)c1nnc(NS(=O)(=O)Cc2ccccc2)s1 | 34.3% (inactive)
22 | Cc1cc(C(=O)N2CCN(c3ccccn3)CC2)c(C)o1 | 12.4% (inactive)
23 | CCOC(=O)c1cnn(Cc2ccccc2Cl)c1N | 22% (inactive)
24 | COc1ccc(C2C(C(=O)Nc3ccccc3OC)=C(C)Nc3nnnn32)c(OC)c1 (configuration not stated) | 31.8% (inactive)
25 | Cn1c(SCc2c(F)cccc2Cl)nnc1-c1cnccn1 | -6% (inactive)
26 | CCS(=O)(=O)Nc1ccc(C2=NN(S(=O)(=O)c3ccc(F)cc3)C(c3ccco3)C2)cc1 (configuration not stated) | 87.7% (active)
27 | CC1=CC(=O)C=CC1(C)C(Cl)(Cl)Cl (configuration not stated) | -5.7% (inactive)
